# Screens: PubChem, several laboratories
# Cav3 T inh = Cav3.2 calcium influx blockers – cell-based, Fluo-4 calcium fluorescence, FDSS, MLSMR library, primary screen; Cav3.2-expressing cells; active compounds read low; B-score at 10 µM; Voltage-dependent T-type calcium channel subunit alpha-1H (Homo sapiens), O95180; actives 4% (n = 100,000);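 active means single-dose well whose peak fluorescence ratio is a statistical outlier from its plate by either plate-standardised score or position-corrected B-score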
# CYP2C19 act = human CYP2C19 activators, primary screen, biochemical, luminescence; Cytochrome P450 2C19 (Homo sapiens), P33261; recombinant CYP2C19, luciferin-H EGE luminescence; active compounds read high; 0 = fully inhibited enzyme, 1 = untreated enzyme; activation factor at 5 µM; 96,000 tested, under 10 active; AID 1025, 2008;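 active means activation factor of at least 2 at 5 µM in the primary screen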;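 further: 0 = wells with 2.5 mM tranylcypromine and 1 = vehicle-only wells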
# Target sequence (P33261 whole entry, looked up): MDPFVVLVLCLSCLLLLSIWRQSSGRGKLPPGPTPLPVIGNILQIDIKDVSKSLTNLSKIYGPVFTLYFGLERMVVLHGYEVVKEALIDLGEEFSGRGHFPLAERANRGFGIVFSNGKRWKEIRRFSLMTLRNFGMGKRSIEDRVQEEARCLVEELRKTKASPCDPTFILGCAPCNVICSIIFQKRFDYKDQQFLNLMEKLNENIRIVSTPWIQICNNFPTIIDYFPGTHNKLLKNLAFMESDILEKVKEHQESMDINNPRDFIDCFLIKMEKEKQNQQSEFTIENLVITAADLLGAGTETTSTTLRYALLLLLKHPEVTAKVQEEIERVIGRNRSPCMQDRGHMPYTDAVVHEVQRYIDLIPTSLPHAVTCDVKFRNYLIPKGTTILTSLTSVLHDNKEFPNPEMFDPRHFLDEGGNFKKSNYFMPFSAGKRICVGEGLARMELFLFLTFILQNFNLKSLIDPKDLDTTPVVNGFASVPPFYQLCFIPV
# CYP2C19 inhib = blockers of cytochrome P450 2C19 activity – biochemical, luminescence, ADME assay, primary screen; CYP2C19 Supersomes, luciferin-H EGE luminescence, 30 min; inhibition, % at 5 µM; AID 778, 2007; actives 21% (n = 96,000); P33261;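 active means CYP2C19 inhibition above a set limit at 5 µM in the primary screen, cut at about 50% in these data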;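 further: plate controls were negative control wells for no effect and 2.5 mM tranylcypromine positive control for full effect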
# CYP2C9 inhib = blockers of cytochrome P450 2C9 activity – biochemical, luminescence, ADME assay, primary screen; CYP2C9 Supersomes, luciferin-H conversion; AID 777, 2007; inhibition, % at 5 µM; actives 20% (n = 96,000);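 active means blocking of liver enzyme CYP2C9 beyond about 50% at 5 µM, limit read from the data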
# CYP2C9 activ = human CYP2C9 activators, primary screen, biochemical, luminescence. actives 1.4% (n = 96,000). AID 1024, 2008. Cytochrome P450 2C9 (Homo sapiens), P11712. recombinant CYP2C9, luciferin-H conversion; active compounds read high; factor 1 = untreated enzyme, 0 = blocked. activation factor at 5 µM;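 active means activation factor of 2 or more for CYP2C9 at a 5 µM dose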;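 further: 0 = sulfaphenazole-blocked wells and 1 = vehicle-only wells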
# Pyk2 oligo antag = antagonists of Pyk2 self-association, primary screen, Q293 cells, FERM NanoBiT luminescence, HTS | Protein-tyrosine kinase 2-beta (Homo sapiens), Q14289 | active compounds read low | z-score (the deposit names both 25 µM and 10 µM) | actives 0.83% (n = 99,000) | AID 1347419, 2020;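 active means Z-score of -3 or lower, scaled per plate to the spread of control and sample wells; inactive means z-score above -3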;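 further: negative z-score means lost luminescence so less FERM oligomerization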
# * marks the source's active call; other numbers are inactive results; · = not tested or not shown. Rows were chosen to be rich in hits. Some 27% of all compounds tested hit in one or more screens of this group.
SMILES,Cav3 T inh,CYP2C19 act,CYP2C19 inhib,CYP2C9 inhib,CYP2C9 activ,Pyk2 oligo antag
CS(=O)(=O)N(CC(=O)NCCSCc1cccc(Cl)c1)c1ccc2c(c1)OCO2,·,0.1,88*,82*,0.2,0.18
O=C(O)Cn1c(SC2CCCCC2)nc2ccccc21,0.87,0.9,7,13,0.9,-0.28
COc1ccc(C2CC2/C(C)=N/OC(=O)c2cccs2)cc1 (centres undefined),-0.62,0.4,62*,75*,0.3,1.4
C=CCn1nnnc1SCC(=O)Nc1ccccc1C(=O)OC,-0.072,0.1,91*,42,0.6,-0.79
O=C(NCc1ccco1)c1ccc(Br)s1,0.056,0.3,70*,37,0.6,-0.3
CCCCC(C(=O)NC(C)(C)C)N(Cc1ccco1)C(=O)c1snc(C(N)=O)c1N (centres undefined),-0.031,0.4,58*,70*,0.3,-0.43
CCc1nc2ccccc2n1Cc1ccc(OC)c(OC)c1,-1.6,·,·,·,·,0.41
CCCC(=O)Nc1sc2c(c1C#N)CCCCC2,-0.83,·,·,·,·,2.1
CC(=O)N1c2c(cc(Br)cc2S(=O)(=O)NCc2ccc3c(c2)OCO3)CC1C (centres undefined),0.58,0.1,86*,-83,1.8,-0.01
O=C(CN1CCC(C(=O)c2ccc(F)cc2)CC1)Nc1ccccc1,-1.3,0.6,37,57*,0.4,1.2
Cc1ccccc1Cn1c(=O)n(CCC(=O)NCc2ccc3c(c2)OCO3)c(=O)c2ccccc21,0.29,0.7,32,34,0.7,0.44
O=C(Nc1nc(-c2ccc(-c3ccccc3)cc2)cs1)C1CCCO1 (centres undefined),-0.57,0.9,10,11,0.9,0.75
COc1cccc(C(c2nnnn2CCc2ccccc2)N2CCN(c3ccccc3)CC2)c1OC (centres undefined),-4.2*,·,·,·,·,-3.3*
Cc1noc(C)c1C(=O)Nc1sc(C)c(-c2ccccc2)c1C#N,-3.9,0.4,62*,76*,0.2,-0.3
CCN(CC(=O)NCCc1ccc(S(N)(=O)=O)cc1)Cc1nc2ccccc2c(=O)[nH]1,0.64,0.9,13,66*,0.3,0.7
N#CC1=C(N)Oc2cc3ccccc3cc2C1c1cccnc1 (centres undefined),0.68,0.3,66*,82*,0.2,-0.79
Cn1nnnc1SCc1nnc(-c2ccccc2Br)o1,0.68,0.3,65*,-6,1.1,0.5
COc1ccc(CCNC(=O)C23CN(Cc4ccccc4)CC2C(c2ccc([N+](=O)[O-])cc2)=NO3)cc1 (centres undefined),-2.1,0.2,81*,59*,0.4,·
CN1CCCCCC1=NC1=C(C#N)CCCC1,0.97,0.8,17,-6,1.1,0.39
O=[N+]([O-])c1cccc(C2=NC(c3ccccc3)CO2)c1 (centres undefined),0.053,·,·,·,·,·
CC1=C(C(=O)Nc2ccc(C)cc2)C(c2ccc(C)o2)C2=C(CC(C)(C)CC2=O)N1 (centres undefined),0.042,1,-4,1,1,0.65
COC(=O)c1ccc(CSc2nnc(-c3ccncc3)n2Cc2ccccc2)o1,2,0.1,87*,74*,0.3,-1.1
CCCn1nnc(NC(=O)COc2ccc(C3CCCCC3)cc2)n1,-3.3,0.4,62*,89*,0.1,-0.67
Cc1cc(Cl)c(S(=O)(=O)N2CCCCCC2)cc1OCC(N)=O,0.055,0.9,12,-87,1.9,-0.09
Cc1ccc(C(C)C)c(OCCN)c1,0.04,0.9,9,23,0.8,0.7
SMILES,Cav3 T inh,CYP2C19 act,CYP2C19 inhib,CYP2C9 inhib,CYP2C9 activ,Pyk2 oligo antag
CCS(=O)(=O)c1ccc(S(=O)(=O)CC)s1,1.4,1.1,-6,-3,1,-0.42
CCOC(=O)c1c(C)[nH]c(C)c1C(=O)COC(=O)C1CCCN1S(=O)(=O)c1ccccc1F (centres undefined),-0.11,0,100*,95*,0.1,0.69
C=C(C)Cn1c(CCCNC(=O)CCC)nc2ccccc21,0.59,0.9,8,-77,1.8,0.34
CCCCCCCCCCCC1=C(O)C(=O)C=C(O)C1=O,0.36,·,·,·,·,·
COc1ccccc1NC(=S)NC(=O)CC(C)C,-0.75,0.8,24,35,0.7,-0.36
O=C1[C@H]2[C@H](C=CC[C@H]2C(=O)N2CCOCC2)CCN1Cc1ccccc1,-1,·,·,·,·,·
O=C1C(C=NCc2cccnc2)=C(O)c2ccccc21,·,1,4,5,0.9,-0.21
O=C(CN1CCN(c2ccccn2)CC1)Nc1ccc(OCc2ccccc2)cc1,·,0.9,8,31,0.7,-0.02
Cc1noc(C)c1CSc1nnc(-c2ccncc2)n1-c1cccc(Cl)c1C,0.046,0,100*,94*,0.1,-1.3
O=C(O)CSCC(=O)NCc1ccccc1,0.13,1,2,-11,1.1,0.62
CCc1n[nH]c2c1/C(=N\O)CC(c1ccccc1)C2 (centres undefined),-0.0075,0,96*,98*,0,-1.1
Cc1ccc(CN2CN(S(=O)(=O)c3cccs3)c3nc4ccccc4nc32)cc1,·,1.1,-6,56*,0.4,-1.2
O=C(O)C1Cc2ccccc2CN1C(=O)c1ccccc1 (centres undefined),0.42,1,0,-10,1.1,0.98
CC(C)(C)NC(=S)Nc1ccc(Nc2ccccc2)cc1,-3.3,0.6,38,54*,0.5,-2
CCCOC(=O)C1=C(C)OC23OC(N)=C(C#N)C12C(=O)c1ccccc13 (centres undefined),-0.84,·,·,·,·,0.86
CCn1c(CCNC(=O)c2ccc(Cl)c(Cl)c2)nnc1SCCOc1ccc(OC)cc1,-1.4,0.9,13,22,0.8,-0.79
O=C1c2ccccc2CCC12N=NCC2c1ccc(Br)cc1 (centres undefined),-2,0,99*,49,0.5,0
COc1cccc(CNC(=O)Cn2cc3c(n2)CCCC3)c1,0.074,0.3,70*,-22,1.2,·
O=C(NCC1CCN(c2ccc(S(=O)(=O)N3CCOCC3)cc2)CC1)c1ccc(Cl)cc1,-5.4*,0.6,41,21,0.8,0.35
Cc1cc(C)nc(NC(=O)CSc2nc3ccccc3s2)n1,-1.3,0.7,28,3,1,0.08
